Source: PubChem BioAssay (NCI)
Compounds without any hit were thinned out: in the full panel of roughly 79,000, 15% have a hit. Activity calls are given as the source filed them. Cut-off read from the data, not from the text of the source: active = growth inhibition above about 70%; inactive = the rest.

Assay: NCI Yeast Anticancer Drug Screen. Data for the CLN2oe strain (AID 163);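 note: 0% = growth of vehicle-only control cultures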
Settings: S. cerevisiae CLN2oe strain, active compounds read high
Method: Growth inhibition of yeast strains with defined genetic alterations is measured as a screen for potential anti-cancer activity. Selected strains with alterations in DNA damage repair or cell cycle control were exposed to compounds and growth inhibition was measured relative to vehicle treated controls. The strain used in this assay is CLN2oe

Measured: growth inhibition

OC(COc1cccc2ccccc12)CN1CCOCC1 (stereo not given)
inactive: at 1.2 µM 21% | at 3.7 µM 48% | at 11.0 µM 61% | at 33.0 µM 69%
active: at 100.0 µM 72%

O=[N+]([O-])c1ccc([N+]2=NC(c3ccccc3)=NN(c3ccccc3)C2)cc1
inactive: at 1.2 µM -5% | at 3.7 µM -3% | at 11.0 µM -2% | at 33.0 µM 2% | at 100.0 µM 40%

O=C(OCCN1CCCCCC1)C(c1ccsc1)C1CCCCC1 (stereo not given)
active: at 100.0 µM 72%
inactive: at 1.2 µM 10% | at 3.7 µM 32% | at 11.0 µM 51% | at 33.0 µM 57%

O=C(NNc1ccnc2cc(Cl)ccc12)/C(=C\c1ccccc1Cl)NC(=O)c1ccccc1
active: at 11.0 µM 70% | at 33.0 µM 76% | at 100.0 µM 83%
inactive: at 1.2 µM 11% | at 3.7 µM 32%

CCCCCCCCCCC(=O)Cl
inactive: at 1.2 µM -4% | at 3.7 µM -9% | at 11.0 µM -25% | at 33.0 µM -18%
active: at 100.0 µM 77%

CN(C)c1ccc(C(C#N)=C(C#N)C#N)cc1
inactive: at 1.2 µM 2% | at 3.7 µM 7% | at 11.0 µM 8% | at 33.0 µM 8% | at 100.0 µM 16%

CCCCCCCCCCNC(=O)OCC
active: at 100.0 µM 99%
inactive: at 1.2 µM 0% | at 3.7 µM 0% | at 11.0 µM 4% | at 33.0 µM 12%

Cc1ccc2ccc3cccc4ccc1c2c34
inactive: at 1.2 µM -7% | at 3.7 µM -2% | at 11.0 µM -4% | at 33.0 µM -13% | at 100.0 µM 13%
